Experiment [1] is described as follows: CCTE_Shafer_MEA_acute_per_burst_spike_number_mean: CCTE's Neural Acute Assay for Average Number of Spikes Per Burst, Shafer Lab (AID 2284015).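 Note: hits are decreases in mean spikes per burst versus baseline.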 The method, boiled down:
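We recorded spontaneous network firing of rat cortical neurons for 40 min before and 40 min during exposure to compound at 0.03-40 uM, at 37 C. Spikes were detected adaptively at 8x rms noise, and the change in average spikes per burst was fitted against DMSO.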

Experiment [2] is described as follows: CCTE_Shafer_MEA_acute_interburst_interval_mean: CCTE's Neural Acute Assay for Mean Interburst Interval, Shafer Lab (AID 2284016).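 Note: percent change of mean interburst interval versus each well's own pre-dose baseline; curves fitted for decrease in interburst interval relative to DMSO.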 The method, boiled down:
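MEA recording of spontaneous network bursting in primary rat cortical cultures; mean interburst interval was compared before and after a 40-min compound exposure (0.03-40 uM) and expressed as percent change, relative to DMSO.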

The nature of experiment [3]: CCTE_Shafer_MEA_acute_burst_percentage_mean: CCTE's Neural Acute Assay for Percentage of Spikes in a Burst, Shafer Lab (AID 2284017).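 For AC50: curve fitted for loss of signal so potency reflects decreased burst percentage.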 The method, boiled down: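 Compounds were tested at 0.03-40 uM on primary rat cortical neuron networks grown over microelectrodes, with at least three wells per compound. Spontaneous firing was recorded for 40 min before and 40 min after dosing, and the change in burst percentage was computed per well.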

A short description of experiment [4]: CCTE_Shafer_MEA_acute_per_network_burst_spike_number_mean: CCTE's Neural Acute Assay for Average Number of Spikes in a Network Burst, Shafer Lab (AID 2284019). A digest of the protocol:
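Rat cortical cultures, DIV 13/15; spike threshold 8x rms noise, 300-5000 Hz band-pass, 12.5 kHz sampling; wells need >/= 10 active electrodes. Compound 0.03-40 uM, 40 min, 37 C; % change vs own baseline, DMSO negative control.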

Experiment [5] is described as follows: CCTE_Shafer_MEA_acute_per_network_burst_spike_number_std: CCTE's Neural Acute Assay for Standard Deviation of Number of Spikes in a Network Burst, Shafer Lab (AID 2284020).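 Note: fitted for decrease in spike-number SD versus DMSO so actives lower it.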 A digest of the protocol: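 Rat cortical cultures, DIV 13/15, 37 C; 20-min stabilisation, 40-min baseline, compound 0.03-40 uM, 40-min re-record. Spikes detected at 8x rms noise (300-5000 Hz band-pass). Readout: % change from baseline in per-burst spike-number SD.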

Experiment [6] is described as follows: CCTE_Shafer_MEA_acute_network_burst_percentage: CCTE's Neural Acute Assay for Percentage of Network Bursts, Shafer Lab (AID 2284022).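 Note: curves fitted for loss so actives lower network burst percentage.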 A digest of the protocol:
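Network burst percentage (spikes in network bursts divided by total spikes) recorded at 37 C over 40 min baseline and 40 min after compound, 0.03-40 uM, in rat cortical cultures at DIV 13 or 15. Analysed as percent change from baseline versus DMSO.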

Experiment [7] is described as follows: CCTE_Shafer_MEA_acute_cross_correlation_area: CCTE's Neural Acute Assay for Area of Cross Correlation, Shafer Lab (AID 2284024).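 For outcome: rat primary cortical neuron networks on 48-well MEA at DIV 13 or 15 with 40 min exposure.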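 Note: area under pooled inter-electrode spike cross-correlation near zero lag as percent change from own baseline; curves fitted for loss of cross-correlation area so actives lower synchrony.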 A digest of the protocol: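 Percent change in well-wide cross-correlation area (window around zero lag) between 40 min baseline and 40 min post-compound recordings, 37 C; rat cortical cultures on MEA at DIV 13 or 15, dosed 0.03-40 uM, wells needing >/= 10 active electrodes.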

Experiment [8] can be described thus: CCTE_Shafer_MEA_acute_cross_correlation_HWHM: CCTE's Neural Acute Assay for Cross Correlation at Half Width at Half Maximum, Shafer Lab (AID 2284026).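 Note: percent change per well from pre-dose baseline in spike cross-correlogram half width; hits are a decrease in cross-correlogram half width relative to DMSO.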 A digest of the protocol:
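Per-well percent change in cross-correlogram half width at half maximum, derived from 40-min recordings before and after compound (0.03-40 uM) at 37 C. Cultures were rat cortical neurons, DIV 13 or 15, with adaptive spike detection at 8x rms.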

Experiment [9] in a line: CCTE_Shafer_MEA_acute_synchrony_index: CCTE's Neural Acute Assay for Synchrony, Shafer Lab (AID 2284027).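 Note: network synchrony index of spontaneous spiking in primary rat cortical neurons on MEAs; fitted for loss of signal so actives lower synchrony relative to DMSO.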 The method, boiled down:
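Plates equilibrated 20 min at 37 C, baseline recorded 40 min, compound (0.03-40 uM) added, then 40 min more recorded. Cells: primary rat cortical neurons, DIV 13 or 15. Per-well synchrony index change analysed in negative direction against DMSO.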

Experiment [10] is described as follows: CCTE_Shafer_MEA_dev_firing_rate_mean: CCTE's Neural Network Formation Assay for Mean Firing Rate, Shafer Lab (AID 2284031).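 For AC50: curve fitted for loss of firing so AC50 reflects decreased mean firing rate.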 A digest of the protocol:
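Steps: seed rat cortical cells (1.5 x 10^5/well) with laminin on PEI-coated MEA; dose day 0; record DIV 5/7/9/12, full media and compound exchange after DIV 5 and 9 recordings; compute well-mean firing rate AUC.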

Experiment [11] in a line: CCTE_Shafer_MEA_dev_per_burst_spike_percent: CCTE's Neural Network Formation Assay for Percent of Spikes in a Burst, Shafer Lab (AID 2284032).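 For AC50: fitted as a decrease in burst spike percentage below DMSO baseline.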 A digest of the protocol: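 Value is trapezoidal AUC over recordings on days 5, 7, 9 and 12 of the well-mean fraction of spikes falling in single-electrode bursts; rat cortical cultures exposed continuously from plating, treatment renewed DIV 5 and 9, fitted downward against DMSO.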

A short description of experiment [12]: CCTE_Shafer_MEA_dev_active_electrodes_number: CCTE's Neural Network Formation Assay for Number of Active Electrodes, Shafer Lab (AID 2284040; active = hit-call score of the fitted dose curve at least 0.9, where 1 is the maximum;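 for AC50: potency for loss of active electrodes versus DMSO so lower counts are hits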). The method, boiled down: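 Counts electrodes per well firing at least 5 spikes/min, recorded on days 5, 7, 9 and 12 in rat cortical cultures dosed continuously from plating (treatment refreshed DIV 5, 9). Value is the area under the curve over recordings, fitted downward relative to DMSO.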

Experiment [13] can be described thus: CCTE_Shafer_MEA_dev_burst_rate: CCTE's Neural Network Formation Assay for Burst Rate, Shafer Lab (AID 2284042).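 For AC50: potency for loss of burst rate below DMSO control.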 A digest of the protocol:
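Developmental network assay measuring how 12-day exposure of rat cortical neuron cultures alters bursting on extracellular MEA recordings. Values are AUC of well-mean burst rate across four recording days, relative to DMSO vehicle.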

Experiment [14] can be described thus: CCTE_Shafer_MEA_dev_bursting_electrodes_number: CCTE's Neural Network Formation Assay for Number of Bursting Electrodes, Shafer Lab (AID 2284043; active = hit-call score of the fitted dose curve at least 0.9, where 1 is the maximum;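 for AC50: potency is for loss of bursting electrodes relative to DMSO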). The method, boiled down: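 Rat cortical primary neurons, 48-well MEA, 16 electrodes/well; dosing DIV 0–12, re-dosed with full media change DIV 5, 9. Recordings DIV 5/7/9/12, AxIS adaptive spike detector; bursting electrode = ≥1 burst/2 min. AUC across days; loss of signal vs DMSO.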

The nature of experiment [15]: CCTE_Shafer_MEA_dev_per_burst_interspike_interval: CCTE's Neural Network Formation Assay for Burst Interspike Interval, Shafer Lab (AID 2284044).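 For AC50: potency for a decrease of within-burst interspike interval below DMSO level.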 A digest of the protocol:
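Mean interspike interval within single-electrode bursts, averaged over bursting electrodes, from rat cortical cultures on MEA plates recorded on days 5, 7, 9 and 12. Continuous compound exposure from plating; trapezoidal AUC fitted downward relative to DMSO.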

The nature of experiment [16]: CCTE_Deisenroth_AIME_384WELL_CTox_Active: Cytotoxicity Assessment (CTOX) in CCTE's 384-well Estrogen Receptor Transactivation Assay with AIME metabolic competence (metabolism positive), Deisenroth Lab (AID 2284037; active = hit-call score of the fitted dose curve at least 0.9, where 1 is the maximum;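 note: chemicals first conditioned 2 h by alginate-bound induced rat liver S9 before cells; activity means signal loss indicating cell death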). The method, boiled down: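 Chemicals pre-incubated 2 hours with alginate-immobilised phenobarbital/beta-naphthoflavone-induced male Sprague Dawley rat liver S9, then conditioned medium applied 24 hour to VM7Luc4E2 cells. Viability by fluorogenic protease substrate; 10-point series 0.002 - 200 uM.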

A short description of experiment [17]: CCTE_Deisenroth_AIME_384WELL_CTox_Inactive: Cytotoxicity Assessment (CTOX) in CCTE's 384-well Estrogen Receptor Transactivation Assay without AIME metabolic competence (metabolism negative), Deisenroth Lab (AID 2284039; active = hit-call score of the fitted dose curve at least 0.9, where 1 is the maximum;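 note: cell viability via live-cell protease substrate cleaved to fluorescent probe; cells exposed 24 h to medium preincubated 2 h with alginate-water beads without S9; loss of fluorescence signal means loss of viability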). A digest of the protocol:
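Fluorescence from a live-cell protease substrate, read after 24 h in VM7Luc4E2 cells, indicated viability. Test medium came from a 2 h AIME step without hepatic S9 (alginate-water microspheres); concentrations spanned 0.002 - 200 uM, single technical replicate per run.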

In experiment [18] the target is Estrogen receptor (Homo sapiens) (UniProt P03372). The experiment in a line: CCTE_Deisenroth_AIME_384WELL_LUC_Active: CCTE's 384-well Estrogen Receptor Transactivation Assay with AIME metabolic competence (ERTA luciferase; metabolism positive), Deisenroth Lab (AID 2284030; active = hit-call score of the fitted dose curve at least 0.9, where 1 is the maximum). The method, boiled down:
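VM7Luc4E2 breast cells were given, for 24 hours, medium pre-incubated for 2 hours with parent chemical (0.002-200 uM, 10 concentrations) and alginate-encapsulated phenobarbital/beta-naphthoflavone-induced rat hepatic S9. Luciferase gain of signal was fitted against 17beta-estradiol; n=4 or more.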

The target is the same in experiment [19]. The experiment in a line: CCTE_Deisenroth_AIME_384WELL_LUC_Shift: CCTE's 384-well Estrogen Receptor Transactivation Assay with AIME metabolic competence data shift (ERTA luciferase; difference in metabolism positive and negative), Deisenroth Lab (AID 2284041).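 Note: shift is response with S9 minus without S9 so positive means metabolism raised ER signal.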 The method, boiled down: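 Chemicals (0.002–200 uM, 10 points) pre-incubated 2 h with alginate-encapsulated induced male Sprague Dawley rat liver S9 or S9-free, then medium applied 24 h to VM7Luc4E2 cells; luciferase. Endpoint is per-concentration difference, S9-positive minus negative.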

“And” between values parts separate entries of the source, which are not always exact repeats. Equal values may be shown once. Results filed as inconclusive are left out. More than one record can exist for a structure, and the calls need not agree. The source made the active and inactive calls. Rule for the calls, unless noted: active = hit-call score of the fitted dose curve at least 0.9, where 1 is the maximum; inactive = score below 0.9.

Sequence of Estrogen receptor (Homo sapiens) (P03372 whole entry, looked up): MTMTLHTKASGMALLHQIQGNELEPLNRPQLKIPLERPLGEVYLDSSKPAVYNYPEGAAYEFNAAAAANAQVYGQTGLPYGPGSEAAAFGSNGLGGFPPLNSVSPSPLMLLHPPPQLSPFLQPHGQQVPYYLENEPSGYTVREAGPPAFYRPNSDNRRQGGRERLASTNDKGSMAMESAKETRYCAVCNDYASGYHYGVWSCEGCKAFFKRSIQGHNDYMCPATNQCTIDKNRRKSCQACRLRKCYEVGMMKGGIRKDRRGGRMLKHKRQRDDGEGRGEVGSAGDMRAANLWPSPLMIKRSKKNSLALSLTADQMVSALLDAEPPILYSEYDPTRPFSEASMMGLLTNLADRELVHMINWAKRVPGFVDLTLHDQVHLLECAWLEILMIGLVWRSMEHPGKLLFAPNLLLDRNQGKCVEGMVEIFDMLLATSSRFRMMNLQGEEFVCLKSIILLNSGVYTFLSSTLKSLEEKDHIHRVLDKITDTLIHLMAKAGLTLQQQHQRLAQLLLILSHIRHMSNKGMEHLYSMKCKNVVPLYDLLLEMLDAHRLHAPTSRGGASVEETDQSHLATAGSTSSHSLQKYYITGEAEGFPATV

For `CC[C@H](C)[C@H]1O[C@]2(C=C[C@@H]1C)C[C@@H]1C[C@@H](C/C=C(\C)[C@@H](O[C@H]3C[C@H](OC)[C@@H](O[C@H]4C[C@H](OC)[C@@H](NC)[C@H](C)O4)[C@H](C)O3)[C@@H](C)/C=C/C=C3\CO[C@@H]4[C@H](O)C(C)=C[C@@H](C(=O)O1)[C@]34O)O2`, the AC50 in [1] was 26.5 nM (active) and 1.5 µM (active); in experiment [2], 26.1 nM (active) and 2.28 µM (active); in experiment [3], 26.6 nM (active) and 37.8 nM (active); in experiment [4], 22.5 nM (active) and 1.91 µM (active); in experiment [5], 23.7 nM (active) and 1.5 µM (active); in experiment [6], 43 nM (active) and 1.55 µM (active). The AC50 was 6.26 nM (active) in experiment [7]; 25.5 nM (active) and 47.5 nM (active) in experiment [8]; 37.6 nM (active) and 751 nM (active) in experiment [9]; 6.97 nM (active) and 2.42 nM (active) in experiment [10]; 88.8 nM (active) and 3.52 nM (active) in [11]; 55 nM (active) and 4.37 nM (active) in [12]. Also, the AC50 in [13] is 21.3 nM (active) and 3.47 nM (active); in [14] it was 43.5 nM (active) and 3.01 nM (active); in experiment [15], 44.7 nM (active) and 5.36 nM (active). Also, the call in [7] was inactive.

For the compound `CN(C)[C@@H]1C(=O)C(C(N)=O)=C(O)[C@@]2(O)C(=O)C3=C(O)c4c(O)cccc4[C@@](C)(O)[C@H]3[C@H](O)[C@@H]12`, the compound was classed as inactive in experiment [1], in [2], in [3], in [4], in experiment [5] and in experiment [6]. Moreover, the outcome in [7], in experiment [8], in [9], in [10], in experiment [16] and in experiment [17] was inactive. For the same compound, the compound was classed as inactive in [13] and in [15]. Besides, the AC50 in experiment [11] is 50 µM (active); in experiment [12], 50 µM (active); in experiment [14], 22.7 µM (active).

As for `O=[N+]([O-])c1cc(C(F)(F)F)c(Cl)c([N+](=O)[O-])c1Nc1ncc(C(F)(F)F)cc1Cl`, the half-maximal activity concentration (AC50) in experiment [1] was 468 nM (active); in experiment [2], 1.14 µM (active); in experiment [3], 678 nM (active); in experiment [4], 321 nM (active); in experiment [5], 465 nM (active); in experiment [6], 1.13 µM (active). Moreover, the AC50 is 263 nM (active) in experiment [7]; 5.3 µM (active) in [8]; 481 nM (active) in [9]; 786 nM (active) in experiment [10]; 0.669 µM (active) in [11]; 100000 nM (active) in experiment [16]. The AC50 in experiment [17] was 142000 nM (active); in [12], 0.905 µM (active); in experiment [13], 390 nM (active); in experiment [14], 0.374 µM (active); in [15] it was 783 nM (active). The compound was classed as inactive in [18] and in experiment [19].

For `CC(C)=CC1C(C(=O)OCN2C(=O)C3=C(CCCC3)C2=O)C1(C)C` (configuration not stated), the compound was called inactive in experiment [1], in [2], in experiment [4], in experiment [5], in experiment [6] and in experiment [7]. Moreover, the call in experiment [10], in [11], in experiment [12], in [13], in experiment [14] and in experiment [15] was inactive. In addition, the AC50 in [3] is 20000 nM (active); in [8], 28.6 µM (active); in [9] it was 25100 nM (active).

(Values after PubChem BioAssay (EPA / NIEHS).)
